G9a inh = qHTS Assay for Inhibitors of Histone Lysine Methyltransferase G9a | Histone-lysine N-methyltransferase EHMT2 (Homo sapiens), Q96KQ7 | G9a H3K9 monomethylation, AlphaScreen, 2 h | Potency, µM (series often up to 102 µM), hits mostly inhibitors | actives 8.8% (n = 350,000) | AID 504332, 2011; further: nearly all actives have a fitted effect of over 75% in size
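Quantitative HTS format: methyltransferase activity on a biotin-tagged H3K9 peptide is measured by AlphaScreen, using a rabbit anti-monomethyl-H3K9 antibody with streptavidin donor and anti-IgG acceptor beads. Final levels are 20 nM enzyme, 500 nM peptide, 20 uM SAM; 2 h RT.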
GLS inh = qHTS for Inhibitors of Glutaminase (GLS); Glutaminase kidney isoform, mitochondrial (Homo sapiens), O94925; GLS enzymatic activity, qHTS titration; Potency, µM (series often up to 45.5 µM), most hits filed as inhibitors; actives 0.21% (n = 410,000); AID 624170, 2012
Target sequence (O94925 whole entry, looked up, canonical isoform): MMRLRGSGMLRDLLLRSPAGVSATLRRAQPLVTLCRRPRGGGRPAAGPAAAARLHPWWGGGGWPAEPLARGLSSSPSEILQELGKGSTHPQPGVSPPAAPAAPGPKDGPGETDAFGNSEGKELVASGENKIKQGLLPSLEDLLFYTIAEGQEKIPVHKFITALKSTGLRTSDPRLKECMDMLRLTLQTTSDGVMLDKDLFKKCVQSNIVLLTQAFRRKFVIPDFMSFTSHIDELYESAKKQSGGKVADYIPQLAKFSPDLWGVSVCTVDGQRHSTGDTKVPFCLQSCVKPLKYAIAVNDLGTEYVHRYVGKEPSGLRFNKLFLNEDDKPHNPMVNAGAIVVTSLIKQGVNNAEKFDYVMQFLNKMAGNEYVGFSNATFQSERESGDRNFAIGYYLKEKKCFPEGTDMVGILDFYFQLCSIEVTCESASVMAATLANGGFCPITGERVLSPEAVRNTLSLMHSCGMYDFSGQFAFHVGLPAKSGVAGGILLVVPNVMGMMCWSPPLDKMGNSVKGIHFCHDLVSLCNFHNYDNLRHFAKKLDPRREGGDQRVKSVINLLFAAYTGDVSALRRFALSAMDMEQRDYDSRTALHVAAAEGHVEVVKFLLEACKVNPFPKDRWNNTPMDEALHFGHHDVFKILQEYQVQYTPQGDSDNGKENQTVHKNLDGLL
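Read-out is an Amplex red fluorescence increase coupled through glutamate oxidase and HRP, measured before and after 30 min room-temperature incubation. hKGA is in 45 mM KH2PO4 (pH 8.2) with 0.02% Tween-20; glutamine added as 1mM solution.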
JMJD2A Tudor inh = qHTS Assay for Inhibitors of JMJD2A-Tudor Domain; Lysine-specific demethylase 4A (Homo sapiens), O75164; AlphaScreen JMJD2A-Tudor / H3K4me3 peptide binding; Potency, µM (doses to about 114 µM), hits mostly inhibitors; actives 4.4% (n = 390,000); further: nearly all actives have a fitted effect of over 50% in size
HP1b chromo inh = HTS for Inhibitors of HP1-beta Chromodomain Interactions with Methylated Histone Tails; Chromobox protein homolog 1 (Homo sapiens), P83916; AlphaScreen HP1-beta / biotin-H3K9me3 peptide binding; Potency, µM (titrated, usually from 114 µM), usual class: inhibitors; actives 0.56% (n = 390,000); further: nearly all actives have a fitted effect of over 70% in size
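AlphaScreen: HP1-beta (50 nM) preformed 30 min with biotin-H3(1-18)K9me3 peptide (50 nM) in PBS pH 7.4, 0.01% Tween-20. Compound added for 30 min at RT, then streptavidin donor/nickel chelate acceptor beads (10 ug/mL) for 30 min.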
BAZ2B block = qHTS Assay for Inhibitors of BAZ2B; AlphaScreen BAZ2B-H3K14Ac peptide displacement; actives 4.4% (n = 360,000); Bromodomain adjacent to zinc finger domain protein 2B (Homo sapiens), Q9UIF8; Potency, µM (highest dose often 114 µM), usual class: inhibitors; further: nearly all actives have a fitted effect of over 60% in size
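Compounds, titrated to a top concentration of 110 uM, were incubated 30 min at room temperature with preformed BAZ2B/acetyl-K14 H3 peptide complex (50 nM each). Proximity signal was measured by AlphaScreen after 20 min with beads.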
Large screens that a line does not name were inactive; ! = not confirmed by another sample. Rows were chosen to be rich in hits. Some 10% of all compounds tested hit in one or more screens of this group. The call rests on the fitted dose curve; in most records, active means well fitted curve in the direction sought with a large enough effect; inconclusive means small, poorly fitted or top-dose-only effect, or another doubt; inactive means no such curve, though single readings can be large; an effect the other way counts as inactive or inconclusive.

Cc1cccc(NC(=S)NC(NC(=O)c2ccco2)C(Cl)(Cl)Cl)c1 (stereo unspecified)	G9a inh 14µM
CCOc1cc(CNC(=O)c2ccc3c(c2)NC(=O)C2CCCCN32)cc(OCC)c1OCC (stereo unspecified)	none
Cc1nc(CN2CCCCC2)cc(=O)[nH]1	none
COc1ccc(CCNC(=O)CC2Nc3ccccc3NC2=O)cc1OC (stereo unspecified)	none
COc1ccc(C(=O)N/N=C/c2ccc(OC)c(COc3c(F)c(F)cc(F)c3F)c2)cc1	G9a inh inconclusive, BAZ2B block inconclusive
C[n+]1ccccc1/C=C/c1ccccc1Cl	G9a inh inconclusive, BAZ2B block 56µM
O=c1c2c3c(sc2nc(NCCO)n1Cc1ccco1)CCCCC3	none
COc1ccc2c(c1)-c1nc(NC(=O)c3ccc(OC)c(Br)c3)sc1CC2	BAZ2B block inconclusive
COc1ccccc1C1NC(c2ccc3c(c2)OCO3)=CC(c2cc(Cl)ccc2O)N1 (stereo unspecified)	none (no result: G9a inh, GLS inh, BAZ2B block)
c1ccc2c(c1)CCN(c1nc(CN3CCOCC3)nc3sc4c(c13)CCCC4)C2	G9a inh inconclusive, HP1b chromo inh inconclusive, BAZ2B block 35.5µM
CCOC(=O)C1=C(SCC)c2cc3c(n2C1=O)CCCC3	G9a inh 7.94µM, JMJD2A Tudor inh 35.5µM, HP1b chromo inh inconclusive, BAZ2B block 10µM
Cc1cc[n+](-c2ccccc2)c2ccccc12	G9a inh 25µM
Cc1ccc(C2C(C(=O)c3cc4ccccc4o3)=C(O)C(=O)N2CCN2CCOCC2)o1 (stereo unspecified)	G9a inh inconclusive, JMJD2A Tudor inh 89.1µM, BAZ2B block inconclusive
COc1ccccc1N1CCN(/N=C\c2ccc(C)o2)CC1	G9a inh inconclusive, HP1b chromo inh inconclusive
Cc1ccc(-c2nn(CC(=O)NCc3ccccc3)c3c2cnc2ccc(F)cc23)cc1C	none
Cc1ccc(S(=O)(=O)N(C(=O)c2ccco2)c2cc3sc(=O)oc3c3ccccc23)cc1	G9a inh 1.8µM, JMJD2A Tudor inh inconclusive, HP1b chromo inh inconclusive, BAZ2B block inconclusive
COc1ccccc1N=c1scc(-c2ccc3c(c2)NC(=O)CO3)n1CC1CCCO1 (stereo unspecified)	G9a inh inconclusive, JMJD2A Tudor inh inconclusive, HP1b chromo inh inconclusive, BAZ2B block 44.7µM
CCc1ccc2oc(-c3cccc(NC(=O)C(C)(C)Oc4ccc(Br)cc4)c3)nc2c1	none
O=C1C(Cl)=C(Nc2ccccc2)C(=O)c2ccccc21	G9a inh inconclusive, BAZ2B block inconclusive
COCCCn1c2nc3ccccc3nc2c2c(=O)n(-c3ccccc3OC)cnc21	none
Cc1ccccc1Cc1n[nH]c(=S)n1N	G9a inh 2.51µM, JMJD2A Tudor inh 2.82µM, HP1b chromo inh inconclusive
O=C(NCCOC(=O)C1COc2ccccc2O1)c1cccnc1 (stereo unspecified)	G9a inh 50.1µM, JMJD2A Tudor inh 39.8µM, BAZ2B block inconclusive
O=[N+]([O-])c1cnc(Sc2ccncn2)s1	G9a inh 10µM
CC(C(=O)Nc1ncc([N+](=O)[O-])s1)N1C(=O)c2ccccc2S1(=O)=O (stereo unspecified)	G9a inh 11µM, JMJD2A Tudor inh 20µM
O=C(CNc1ccc2ccccc2c1)N/N=C/c1ccccn1	G9a inh 3.98µM
CCOc1cc2c(cc1/C=C/c1noc(C)c1[N+](=O)[O-])OC(C)C2 (stereo unspecified)	G9a inh 45µM
CCCCC(=O)NC(=S)Nc1ccc(Cl)c(C(=O)O)c1	G9a inh inconclusive, BAZ2B block inconclusive
COc1ccc(C)cc1-n1nnc(-c2nc(-c3ccccc3Cl)no2)c1N	none
NNc1nccc(Nc2ccccc2C(=O)O)n1	G9a inh inconclusive, GLS inh inconclusive, JMJD2A Tudor inh inconclusive, BAZ2B block 25µM
Cc1ccc(O)c(N=Nc2ccccc2)n1	G9a inh 11µM!, JMJD2A Tudor inh inconclusive (no result: BAZ2B block)
CSCCC(NC(=O)COc1ccccc1)C(=O)N(C)Cc1ccc(SC)cc1 (stereo unspecified)	JMJD2A Tudor inh inconclusive
CCC(C(=O)NCCCN1CCN(C)CC1)n1nc(C)n2c(cc3occc32)c1=O (stereo unspecified)	none (no result: G9a inh)
CC(C)COP(=O)(c1ccc(N(C)C)cc1)C(O)c1ccccn1 (stereo unspecified)	G9a inh 3.55µM, JMJD2A Tudor inh 1.26µM (no result: BAZ2B block)
COc1ccc(C(=O)NCC(c2cccnc2)N2CCc3ccccc32)cc1OC (stereo unspecified)	none
CCCc1[nH]nc2c1C(c1cc(OC)ccc1F)C(C#N)=C(N)O2 (stereo unspecified)	G9a inh 40µM, BAZ2B block inconclusive
O=[N+]([O-])c1ccc(Cl)c(S(=O)(=O)Nc2cccc(-c3ccc(N4CCCC4)nn3)c2)c1	G9a inh 40µM, BAZ2B block inconclusive
Cc1cc(C)cc(C(=O)N2CC(=O)Nc3ccccc32)c1	BAZ2B block inconclusive
CN1CCc2cc3c(c4c2[C@H]1[C@H](O)c1ccccc1-4)OCO3	G9a inh 50.1µM
COc1ccc(C2NC(=O)C(C#N)=C(S)N2c2cccc(C)c2)cc1OC (stereo unspecified)	G9a inh 39.8µM
O=C(CN1CCC(n2nnc3cc(F)ccc32)CC1)NCc1ccco1	G9a inh inconclusive, BAZ2B block 79.4µM
CN(Cc1ccco1)c1ncnc2ccc(-c3cccc(Cl)c3)cc12	none (no result: GLS inh, JMJD2A Tudor inh, HP1b chromo inh)
O=C(NCC(c1cccnc1)N1CCc2ccccc2C1)C(=O)Nc1cccc(Cl)c1 (stereo unspecified)	none
Cc1ccc(NC(=O)CN2C(=S)NC(C)(C)CC2C)cc1Cl (stereo unspecified)	G9a inh 16µM
CC(=O)N1CCc2cc(Br)cc(S(=O)(=O)N3CCN(c4ccccn4)CC3)c21	JMJD2A Tudor inh 79µM, HP1b chromo inh inconclusive
CCOC(=O)c1ccc(S(=O)(=O)N2CCN(C3CC(=O)N(c4ccccc4C(F)(F)F)C3=O)CC2)cc1 (stereo unspecified)	none
CCc1n[nH]c(=S)n1/N=C/c1cc(Br)c(O)c(OC)c1	G9a inh 7.94µM, JMJD2A Tudor inh 5.62µM
COc1ccc(C(c2nnnn2C(C)(C)C)N2CCN(c3nc4ccccc4s3)CC2)cc1 (stereo unspecified)	none
CC(SC1=NS(=O)(=O)c2ccccc21)C(=O)O (stereo unspecified)	JMJD2A Tudor inh 28.2µM, HP1b chromo inh inconclusive (no result: G9a inh, GLS inh, BAZ2B block)
CC1Cc2ccccc2N1Cc1cc(=O)c(OCC(=O)Nc2ccccc2)co1 (stereo unspecified)	none
Cc1ccc(C(=O)N2CCC(C(=O)Nc3cccc([N+](=O)[O-])c3)CC2)cc1	none
CNc1nnc(SCC(=O)c2c(N)n(C3CC3)c(=O)[nH]c2=O)s1	G9a inh 44.7µM
c1ccc(Nc2ccnc(Nc3ccccc3)n2)cc1	none
COC(=O)c1ccc(CSc2nc3ccccc3c(=O)n2-c2ccccc2)o1	G9a inh 16µM
CC(=O)n1c2c(c3ccccc31)OC(N)=C(C#N)C2c1cccc(Cl)c1Cl (stereo unspecified)	G9a inh 45µM

Screening results: PubChem, National Center for Advancing Translational Sciences (NCATS)
